Compound activity: PubChem, several laboratories
An excerpt weighted towards active compounds, which were near 3% of everything screened.
TROY NFkB inh: inhibitors of TROY-dependent NF-kB signaling | AID 1347056 | inhibition, % at 10 µM | hit rate 0.98% among 360,000 | Q293 LMP1-TROYcd NF-kB luciferase reporter, 4 h;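 active = compounds whose plate-normalised and pattern-corrected inhibition of the luciferase reporter signal at the single screening dose is 50% or more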
LMP1 NFkB inh: inhibitors of Epstein-Barr LMP1-induced NF-kappaB reporter. LMP1-induced NF-kappaB luciferase reporter cells, luminescence. inhibition, % at 12.5 µM. hit rate 0.69% among 350,000; in the data active = inhibition above about 41%; inconclusive = no clear call, values can overlap the other calls;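 note: 0% = neutral control wells and 100% = reference inhibitor control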
LGR2 inh: blocks bursicon-induced cAMP signaling via Drosophila LGR2; hit rate 0.35% among 380,000; HEK293 LGR2, CRE-luciferase, bursicon-stimulated, 4 h; inhibition, % at 9.99 µM;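 active = drop in luminescence signal, shown as inhibition above about 50% in the replicate tests, limit read from the data, passing the limit was not always enough; inconclusive = probably only some replicates passing the limit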;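 note: agonist challenge used bursicon conditioned medium at about half maximal strength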
MITF TRPM1 HTS: increases MITF-driven TRPM1 promoter luciferase signal; SK-MEL-5 TRPM1-promoter luciferase, 24 h; % of positive control, neutral wells = 0; activation, % at 12.5 µM; hit rate 0.75% among 300,000;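 active = mean activation of at least 80% with every replicate also reaching 80%; inconclusive = mean reaches 80% but some replicate falls short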;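 note: 0% = neutral control wells and 100% = parthenolide positive control wells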
MITF TRPM1 inh: reduces MITF-dependent TRPM1 promoter luciferase signal; inhibition, % at 12.5 µM; AID 488899; SK-MEL-5 TRPM1 promoter luciferase, 24 h; hit rate 0.83% among 330,000;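 active = mean inhibition across replicates of 60% or more, whatever share of single replicates reaches that level; inconclusive = some that reach 60%, reason not given; inactive = mean inhibition across replicates below 60%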
TWEAK Fn14 block: TWEAK-Fn14 signaling inhibition | TWEAK-stimulated Fn14 reporter cells, luciferase luminescence, 8 h | inhibition, % at 10 µM | hit rate 2% among 360,000 | AID 1159606; in the data active = inhibition above about 50%
* hit, by the source's call; ? = inconclusive; nt = not tested or not shown.

SMILES	TROY NFkB inh	LMP1 NFkB inh	LGR2 inh	MITF TRPM1 HTS	MITF TRPM1 inh	TWEAK Fn14 block
Fc1ccc(-c2nnc(CN3CCC(c4nc5ccccc5s4)CC3)o2)cc1	23	10	nt	1	1	53*
COc1cccc(CN(C)CC(=O)Nc2cccc(C(F)(F)F)c2)c1OC	6	9	10	8	-6	74*
CC1Cc2ccccc2N1C(=O)c1cc2c(=O)n3ccccc3nc2n1C (stereo unspecified)	-14	0	nt	nt	-7	53*
CCC(=O)Nc1ccc2c(c1)C(=O)N(C)C[C@@H](OC)[C@H](C)CN(CC1CCCCC1)[C@@H](C)CO2	nt	nt	-1	nt	nt	nt
CCC(=O)N1[C@H](CN(C)C(=O)c2ccccc2F)[C@@H](c2ccccc2)[C@@H]1CO	nt	nt	5	nt	nt	nt
Cc1cc2nc3s/c(=C/c4ccc(-c5ccccc5C(=O)O)o4)c(=O)n3c2cc1C	3	-3	-3	-4	6	14
COC(=O)N/N=C\c1ccccc1OC/C=C/c1ccccc1	-38	-22	-9	98*	-96	-19
Cc1ccc2nc(-c3ccc(NC(=O)COC(=O)c4ccc(Br)o4)cc3)sc2c1	7	7	?	15	-9	59*
CC(C)(C)C(=O)/C(=C/c1ccc(Cl)cc1)n1cncn1	20	-6	42	-93	94*	77*
CCCCCCCCCCOC(=O)Cn1c(COc2ccccc2C)[n+](C)c2ccccc21	52*	18	17	nt	5	92*
Cc1ccc(C(=O)N/C(=C\c2ccc(-c3ccccc3[N+](=O)[O-])o2)C(=O)NCCCN(C)C)cc1	5	7	-6	-67	70*	25
O=C(Nc1ccc(Br)cc1)c1cccc(S(=O)(=O)Nc2ccccn2)c1	6	11	-7	-7	7	23
CN(C)CCCNC(=O)/C(=C/c1ccc(-c2ccc([N+](=O)[O-])cc2)o1)NC(=O)c1ccccc1	-9	5	6	nt	-9	-10
C[C@@H]1CN([C@H](C)CO)S(=O)(=O)c2ccc(-c3ccc(C#N)cc3)cc2O[C@@H]1CN(C)Cc1ccccn1	nt	nt	-2	nt	nt	nt
CCCNC(=O)NC(=O)COC(=O)c1ccc(S(=O)(=O)N(C)c2ccccc2OC)cc1	11	6	-19	-2	1	3
CCSc1nnc(NC(=O)CSc2nnc(-c3c[nH]c4ccccc34)n2CC)s1	2	85*	-8	-1	3	8
C/C(=N\NC(=O)c1ccccc1-n1cccc1)c1ccccn1	-11	8	0	nt	nt	-93
Nc1c(C(=O)NC2CC2)sc2nc3c(c(-c4ccco4)c12)CC/C3=C/c1ccco1	8	1	nt	4	-3	83*
COc1ccc2[nH]c(-c3ccccc3)cc2c1	-24	-34	-144	106*	-100	-4
O=C(/C(=C/c1cccnc1)n1ccnc1)c1ccc(Cl)cc1Cl	-27	16	9	nt	9	-12
Cc1ccc(CNC(=O)c2cc(-c3ccccc3)nn2Cc2cc(C)no2)cc1	9	-16	nt	125*	-119	-23
Cc1c(C(=O)Nc2cccc([N+](=O)[O-])c2)csc1-c1ccccc1	-34	-59	nt	56	-51	-26
C/C=C/c1ccc2c(c1)O[C@@H](CN(C)S(=O)(=O)c1ccc(C)cc1)[C@@H](C)CN([C@H](C)CO)S2(=O)=O	nt	nt	11	nt	nt	nt
COc1ccc(C(=O)/C(=C/N(C)C)S(=O)(=O)c2ccccc2)cc1	-35	-8	-31	94*	-88	10
C[C@H](CO)N1C[C@H](C)[C@@H](CN(C)C(=O)Nc2ccc(F)cc2)OCCCC[C@H](C)Oc2ccc(NC(=O)Nc3ccc(F)cc3)cc2C1=O	nt	nt	-2	nt	nt	nt
SMILES	TROY NFkB inh	LMP1 NFkB inh	LGR2 inh	MITF TRPM1 HTS	MITF TRPM1 inh	TWEAK Fn14 block
C/C(=N\NC(=O)c1cc(C)[nH]n1)c1cccs1	-39	4	nt	19	-15	19
CCOC(=O)c1c(NC(=O)COc2ccccc2F)sc2c1CC(C)(C)NC2(C)C	28	-22	2	-70	71*	21
COc1ccc(-c2nnc(SC(C)C(=O)Nc3cccc(Cl)c3)o2)cc1 (stereo unspecified)	-31	-39	nt	87*	-83	-11
O=C(CSc1nnnn1-c1ccccc1)N1CCc2ccccc2C1	-10	4	nt	0	-2	5
CC(C)NC(=O)N(C)C[C@H]1OCCCC[C@H](C)Oc2ccc(NC(=O)c3ccccc3)cc2C(=O)N([C@H](C)CO)C[C@H]1C	nt	nt	-2	nt	nt	nt
CO[C@@H]1CN(C)C(=O)c2cc(NC(=O)C3CC3)ccc2OC[C@@H](C)N(CC2CCOCC2)C[C@@H]1C	nt	nt	11	nt	nt	nt
Nc1cccc2c1C(=O)N(C(=O)/C=C/c1cccc(F)c1)C2=O	0	29	-7	-34	35	70*
COc1ccc(-c2csc(NC(=O)c3c(C)noc3C)n2)cc1F	77*	15	-9	25	-23	20
CC(C)(C)C(=O)Nc1ccc(N=Nc2ccccc2)cc1	83*	-4	72*	-19	20	4
Cc1ccc(-c2nc(=S)c3c(n2Cc2cccnc2)CC(C)(C)OC3)cc1	7	2	-8	nt	-4	74*
C[C@@H]1CN([C@@H](C)CO)C(=O)c2cc(NC(=O)Nc3ccccc3)ccc2O[C@H]1CN(C)C(=O)Nc1cccc2ccccc12	52*	58*	11	-8	12	48
C[C@@H]1CN([C@H](C)CO)C(=O)c2cc(NC(=O)CCC(F)(F)F)ccc2O[C@@H](C)CCCCO[C@@H]1CN(C)C(=O)Cc1ccccc1	nt	nt	-7	nt	nt	nt
CN(C)c1ccc(NC(=O)c2cnsn2)cc1	31	34	71*	0	3	74*
COc1cccc(S(=O)(=O)N[C@@H]2C=C[C@H](CC(=O)NCc3ccncc3)O[C@H]2CO)c1	nt	nt	7	nt	nt	nt
O=C(CSc1nnc(-c2c[nH]c3ccccc23)o1)N1c2ccccc2CCc2ccccc21	39	7	11	-15	16	63*
CC1=NOC(=O)/C1=C\c1ccc(-c2ccc(Br)cc2)o1	73*	6	nt	-80	79*	64*
Cc1cc(C)c2c(N)c(C(=O)c3ccc(Cl)cc3Cl)sc2n1	30	12	-6	1	4	52*
C[C@@H]1CN([C@H](C)CO)S(=O)(=O)c2ccc(C3=CCCC3)cc2O[C@H]1CN(C)C(=O)c1cnccn1	nt	nt	-1	nt	nt	nt
COC(=O)c1ccc(NC(=O)c2cccc(N3C(=O)C4C5C=CC(C6CC56)C4C3=O)c2)cc1 (stereo unspecified)	55*	-7	15	-45	43	85*
OC(CNCCC1C=Nc2ccccc21)Cn1c2ccc(Cl)cc2c2cc(Cl)ccc21 (stereo unspecified)	49	-54	19	-90	91*	74*
